Laboratory results from the supplement of paper PMC10849652.
Of roughly 7,900 targets only a part is listed; those with a hit were picked by preference. About 0.6% of all pairs of compound and target were hits.

Experiments:
Assay in all cases: log2 fold change, soluble protein after heating vs DMSO (PISA); higher = thermal stabilisation; K562 cells, 10 uM, 30 min; active = over 0.2 and 3.5 SD of the protein, either way, in both replicates (recomputed)
bafetinib = compound: Cc1ccc(NC(=O)c2ccc(CN3CC[C@H](N(C)C)C3)c(C(F)(F)F)c2)cc1Nc1nccc(-c2cncnc2)n1 [bafetinib]
Outline: (§1)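 K562 cells at 2×10^6 cells/mL were exposed to 10 μM compound for 30 min, then aliquots were heated for 3 min across 48°C-58°C, pooled, and extracted in PBS containing 0.5% NP-40 at 4°C. The supernatant after 21,000xg for 90 min was taken as soluble protein and measured by TMTpro 16plex LC-MS/MS with channel sums equalised. Thermal stability is reported relative to control samples, with values from duplicates. Fold changes are given on a log2 scale.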

[1] = compound: Cn1cc(-c2ccc3nnc(C(F)(F)c4ccc5ncccc5c4)n3n2)cn1
Outline: as §1

tipifarnib = compound: Cn1cncc1[C@@](N)(c1ccc(Cl)cc1)c1ccc2c(c1)c(-c1cccc(Cl)c1)cc(=O)n2C [tipifarnib]
Outline: as §1

[2] = compound: NCC(=O)Nc1ccc(-n2nc(C(F)(F)F)cc2-c2ccc3c(ccc4ccccc43)c2)cc1
Outline: as §1

nilotinib = compound: Cc1cn(-c2cc(NC(=O)c3ccc(C)c(Nc4nccc(-c5cccnc5)n4)c3)cc(C(F)(F)F)c2)cn1 [nilotinib]
Outline: as §1

[3] = compound: Cc1nc(Nc2n[nH]c3c2CN(C(=O)N[C@H](CN(C)C)c2ccccc2)C3(C)C)c2sccc2n1
Outline: as §1

[4] = compound: Cc1ncc(-c2ccnc(Nc3ccc(S(C)(=O)=O)cc3)n2)n1C(C)C
Outline: as §1

mubritinib = compound: FC(F)(F)c1ccc(/C=C/c2nc(COc3ccc(CCCCn4ccnn4)cc3)co2)cc1 [mubritinib]
Outline: as §1

[5] = compound: NC1(c2ccc(-c3nc4ccn5c(=O)[nH]nc5c4cc3-c3ccccc3)cc2)CCC1
Outline: as §1

citarinostat = compound: O=C(CCCCCCNC(=O)c1cnc(N(c2ccccc2)c2ccccc2Cl)nc1)NO [citarinostat]
Outline: as §1

silmitasertib = compound: O=C(O)c1ccc2c(c1)nc(Nc1cccc(Cl)c1)c1ccncc12 [silmitasertib]
Outline: as §1

[6] = compound: O=C1NC(=O)C(c2cnc3ccccn23)=C1c1cn2c3c(cc(F)cc13)CN(C(=O)N1CCCCC1)CC2
Outline: as §1

[7] = compound: c1cc(OCCN2CCCCC2)cc(-c2n[nH]c3ccc(-c4nnc[nH]4)cc23)c1
Outline: as §1

[8] = compound: Cn1cc(-c2ccc3c(c2)CCN3C(=O)Cc2cccc(C(F)(F)F)c2)c2c(N)ncnc21
Outline: as §1

dasatinib = compound: Cc1nc(Nc2ncc(C(=O)Nc3c(C)cccc3Cl)s2)cc(N2CCN(CCO)CC2)n1 [dasatinib]
Outline: as §1

[9] = compound: NC(=O)c1cnc(N[C@@H]2CCCC[C@@H]2N)nc1Nc1cccc(-n2nccn2)c1
Outline: as §1

[10] = compound: NC(=O)Nc1cc(-c2cccc(F)c2)sc1C(=O)N[C@H]1CCCNC1
Outline: as §1

entinostat = compound: Nc1ccccc1NC(=O)c1ccc(CNC(=O)OCc2cccnc2)cc1 [entinostat]
Outline: as §1

[11] = compound: Cc1cccc(CC(=O)N2CCc3c2ccc(-c2cn(C)c4ncnc(N)c24)c3F)n1
Outline: as §1

vorinostat = compound: O=C(CCCCCCC(=O)Nc1ccccc1)NO [vorinostat]
Outline: as §1

Measured: log2 fold change

PSMA3 (UniProt G3V4X5)
inactive: bafetinib 0.159 | [1] 0.174 | tipifarnib 0.067 | [2] -0.055

PCNX1 (UniProt Q96RV3)
Sequence of UniProt Q96RV3 (Q96RV3 whole entry, looked up): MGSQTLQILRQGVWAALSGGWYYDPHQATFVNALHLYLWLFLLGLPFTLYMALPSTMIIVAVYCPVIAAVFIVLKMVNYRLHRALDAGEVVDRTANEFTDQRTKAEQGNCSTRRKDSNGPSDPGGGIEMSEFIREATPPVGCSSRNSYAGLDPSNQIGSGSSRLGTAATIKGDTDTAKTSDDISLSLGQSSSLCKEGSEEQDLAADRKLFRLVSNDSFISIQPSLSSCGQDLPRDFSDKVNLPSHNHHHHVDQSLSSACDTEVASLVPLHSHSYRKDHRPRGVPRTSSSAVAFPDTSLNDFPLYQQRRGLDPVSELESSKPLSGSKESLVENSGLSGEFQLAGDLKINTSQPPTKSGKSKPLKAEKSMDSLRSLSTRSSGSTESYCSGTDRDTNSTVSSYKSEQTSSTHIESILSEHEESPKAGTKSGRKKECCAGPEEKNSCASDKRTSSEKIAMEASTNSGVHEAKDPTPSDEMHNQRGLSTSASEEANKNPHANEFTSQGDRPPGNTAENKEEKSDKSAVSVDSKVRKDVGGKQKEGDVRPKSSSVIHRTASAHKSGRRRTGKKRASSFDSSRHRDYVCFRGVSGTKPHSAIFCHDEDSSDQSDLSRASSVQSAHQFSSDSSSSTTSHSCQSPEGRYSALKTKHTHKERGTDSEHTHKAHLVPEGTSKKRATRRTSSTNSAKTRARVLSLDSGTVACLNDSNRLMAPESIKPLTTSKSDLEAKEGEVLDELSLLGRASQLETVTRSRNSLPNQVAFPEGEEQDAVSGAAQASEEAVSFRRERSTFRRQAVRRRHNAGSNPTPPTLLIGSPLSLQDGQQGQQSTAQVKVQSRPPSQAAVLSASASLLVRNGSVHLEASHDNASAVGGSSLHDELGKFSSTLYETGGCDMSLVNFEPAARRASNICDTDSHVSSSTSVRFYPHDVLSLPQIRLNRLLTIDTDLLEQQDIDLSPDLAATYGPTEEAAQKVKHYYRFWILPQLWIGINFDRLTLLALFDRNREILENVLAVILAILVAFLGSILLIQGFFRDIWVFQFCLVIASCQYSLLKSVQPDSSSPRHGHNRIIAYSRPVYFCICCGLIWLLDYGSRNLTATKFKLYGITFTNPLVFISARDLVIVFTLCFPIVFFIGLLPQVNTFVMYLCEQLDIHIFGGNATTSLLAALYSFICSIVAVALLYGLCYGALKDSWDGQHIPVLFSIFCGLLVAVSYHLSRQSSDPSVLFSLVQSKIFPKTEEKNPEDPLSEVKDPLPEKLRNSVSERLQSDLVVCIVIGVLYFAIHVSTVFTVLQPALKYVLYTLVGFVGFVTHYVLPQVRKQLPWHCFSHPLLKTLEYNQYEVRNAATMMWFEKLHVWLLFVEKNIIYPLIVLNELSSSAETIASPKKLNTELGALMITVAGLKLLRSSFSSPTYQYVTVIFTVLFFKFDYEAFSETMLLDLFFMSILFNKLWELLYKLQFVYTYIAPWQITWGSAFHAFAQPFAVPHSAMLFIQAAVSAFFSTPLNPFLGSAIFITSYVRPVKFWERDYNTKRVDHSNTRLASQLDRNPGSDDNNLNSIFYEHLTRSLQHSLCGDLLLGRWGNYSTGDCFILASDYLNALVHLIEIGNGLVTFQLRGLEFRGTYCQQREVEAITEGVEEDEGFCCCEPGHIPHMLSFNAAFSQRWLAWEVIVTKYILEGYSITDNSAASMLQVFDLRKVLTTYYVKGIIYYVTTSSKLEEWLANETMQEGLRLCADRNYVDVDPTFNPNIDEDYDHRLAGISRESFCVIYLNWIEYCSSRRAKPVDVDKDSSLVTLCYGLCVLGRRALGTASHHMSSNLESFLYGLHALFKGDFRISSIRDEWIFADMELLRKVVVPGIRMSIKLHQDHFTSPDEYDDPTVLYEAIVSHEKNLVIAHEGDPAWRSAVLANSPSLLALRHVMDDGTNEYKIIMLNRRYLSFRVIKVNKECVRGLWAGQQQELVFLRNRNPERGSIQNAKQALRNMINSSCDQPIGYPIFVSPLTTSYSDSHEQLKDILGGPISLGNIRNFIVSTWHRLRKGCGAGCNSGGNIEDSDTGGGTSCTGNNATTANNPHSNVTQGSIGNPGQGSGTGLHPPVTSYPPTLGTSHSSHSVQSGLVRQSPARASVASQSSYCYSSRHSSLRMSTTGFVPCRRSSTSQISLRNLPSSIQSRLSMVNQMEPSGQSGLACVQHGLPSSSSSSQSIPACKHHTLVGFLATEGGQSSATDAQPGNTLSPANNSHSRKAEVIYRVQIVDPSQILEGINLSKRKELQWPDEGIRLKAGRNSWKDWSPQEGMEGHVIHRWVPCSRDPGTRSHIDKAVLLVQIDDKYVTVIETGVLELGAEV
inactive: bafetinib -0.112 | nilotinib 0.007 | [3] 0.009 | [4] 0 | tipifarnib 0.305 | mubritinib -0.019 | [5] 0.042 | [2] -0.043 | citarinostat -0.237 | silmitasertib -0.11 | [6] -0.14 | [7] -0.269

PSMD8 (UniProt K7ERW6)
inactive: [2] -0.417

PPP1R12B isoform 6 (UniProt O60237)
inactive: bafetinib -0.024 | nilotinib -0.004 | [3] -0.191 | [4] 0.007

PDE4DIP (UniProt E9PS60)
inactive: [8] -0.007 | [2] -0.172 | citarinostat 0.06 | [7] -0.051

PUF60 isoform 2 (UniProt Q9UHX1)
Sequence of UniProt Q9UHX1 (Q9UHX1 whole entry, looked up): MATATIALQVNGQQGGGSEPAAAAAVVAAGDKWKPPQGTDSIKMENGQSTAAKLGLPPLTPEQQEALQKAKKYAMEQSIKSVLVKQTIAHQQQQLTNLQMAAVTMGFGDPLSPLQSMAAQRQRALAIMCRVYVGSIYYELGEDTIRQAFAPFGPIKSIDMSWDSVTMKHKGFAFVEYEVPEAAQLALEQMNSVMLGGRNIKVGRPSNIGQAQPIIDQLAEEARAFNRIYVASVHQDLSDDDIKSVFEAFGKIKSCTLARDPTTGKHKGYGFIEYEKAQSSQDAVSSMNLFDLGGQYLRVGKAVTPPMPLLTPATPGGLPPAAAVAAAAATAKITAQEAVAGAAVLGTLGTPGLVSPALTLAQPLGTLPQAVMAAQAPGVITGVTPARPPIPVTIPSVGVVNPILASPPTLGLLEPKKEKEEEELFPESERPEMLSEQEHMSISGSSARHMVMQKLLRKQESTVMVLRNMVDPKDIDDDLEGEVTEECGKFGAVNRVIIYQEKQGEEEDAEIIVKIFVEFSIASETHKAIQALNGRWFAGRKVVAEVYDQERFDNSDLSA
inactive: bafetinib -0.089 | dasatinib -0.173 | [8] 0.043 | [1] -0.103 | tipifarnib -0.159 | mubritinib -0.257 | [9] 0.024 | [5] -0.137 | [2] 0.21 | silmitasertib 0.069

PDE4A (UniProt P27815)
Sequence of UniProt P27815 (P27815 whole entry, looked up): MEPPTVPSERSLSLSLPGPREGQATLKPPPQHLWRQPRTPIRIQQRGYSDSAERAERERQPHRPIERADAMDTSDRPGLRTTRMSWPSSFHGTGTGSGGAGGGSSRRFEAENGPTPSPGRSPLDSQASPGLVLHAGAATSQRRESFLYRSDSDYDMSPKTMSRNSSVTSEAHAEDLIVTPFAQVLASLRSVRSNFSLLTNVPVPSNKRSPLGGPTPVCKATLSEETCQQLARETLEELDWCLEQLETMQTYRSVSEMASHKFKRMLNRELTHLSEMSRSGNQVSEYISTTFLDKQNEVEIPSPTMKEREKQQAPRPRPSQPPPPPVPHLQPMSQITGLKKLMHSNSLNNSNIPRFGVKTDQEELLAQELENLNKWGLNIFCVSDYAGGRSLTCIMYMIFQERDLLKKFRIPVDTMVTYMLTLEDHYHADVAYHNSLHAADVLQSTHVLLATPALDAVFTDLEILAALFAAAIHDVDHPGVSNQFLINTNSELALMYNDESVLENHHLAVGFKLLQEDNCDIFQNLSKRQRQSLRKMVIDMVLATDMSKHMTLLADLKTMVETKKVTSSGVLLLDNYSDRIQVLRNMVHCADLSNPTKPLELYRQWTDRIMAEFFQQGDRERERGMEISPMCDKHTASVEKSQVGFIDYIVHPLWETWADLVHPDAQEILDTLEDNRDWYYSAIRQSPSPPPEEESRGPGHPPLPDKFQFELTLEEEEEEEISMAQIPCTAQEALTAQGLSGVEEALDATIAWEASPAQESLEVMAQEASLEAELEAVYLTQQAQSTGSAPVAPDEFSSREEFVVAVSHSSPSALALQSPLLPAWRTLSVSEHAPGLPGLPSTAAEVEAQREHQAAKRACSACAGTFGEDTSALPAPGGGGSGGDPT
inactive: bafetinib -0.157 | [8] -0.016 | [1] 0.021 | tipifarnib -0.108 | [2] 0.047 | [6] -0.017
active: [9] -0.67

QRICH1 (UniProt Q2TAL8)
inactive: bafetinib 0.042 | nilotinib -0.093 | [3] -0.118 | dasatinib -0.206 | [4] 0.078 | [8] 0.043 | [1] 0.108 | tipifarnib -0.159 | mubritinib -0.01 | [10] -0.043 | [9] -0.119 | [5] -0.137 | [2] -0.093 | entinostat 0.168 | citarinostat 0.11 | silmitasertib 0.047 | [6] -0.276 | [7] 0.027

PUM1 (UniProt Q14671)
inactive: [11] -0.202 | dasatinib -0.207 | [8] 0.229 | [9] 0.058 | vorinostat -0.037

PTP4A3 (UniProt O75365)
Sequence of UniProt O75365 (O75365 whole entry, looked up): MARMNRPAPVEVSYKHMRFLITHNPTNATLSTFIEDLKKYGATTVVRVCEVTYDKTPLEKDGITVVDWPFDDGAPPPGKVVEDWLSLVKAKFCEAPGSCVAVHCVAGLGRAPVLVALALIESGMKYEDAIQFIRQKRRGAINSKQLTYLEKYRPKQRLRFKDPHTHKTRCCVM
inactive: bafetinib 0.162 | [2] -0.105

PSMC1 (UniProt G3V4X1)
inactive: [11] -0.579 | nilotinib -0.195 | [3] 0.042 | [4] -0.046 | [8] 0.066 | tipifarnib 0.479 | vorinostat 0.168

PCBP2 (UniProt F8VZX2)
inactive: bafetinib 0.029 | nilotinib 0.029 | [3] -0.112 | dasatinib -0.144 | [4] 0.049 | [8] -0.022 | [1] -0.196 | mubritinib -0.153 | [5] 0.158 | silmitasertib 0.193

PLCXD1 (UniProt Q9NUJ7)
active: bafetinib -0.642
inactive: [1] -0.099

PIK3CD (UniProt O00329)
inactive: bafetinib 0.033 | [8] -0.228 | [1] 0.074 | tipifarnib 0.031 | [10] 0.086 | [9] 0.014 | [2] -0.047 | entinostat -0.008 | citarinostat -0.285 | [6] -0.092 | [7] 0.143

PRR14L (UniProt Q5THK1)
inactive: [11] -0.156 | nilotinib -0.027 | [3] -0.044 | [4] -0.007 | [8] 0.019 | tipifarnib -0.039 | [9] -0.205 | [2] -0.176 | vorinostat -0.009

PIAS4 (UniProt Q8N2W9)
Sequence of UniProt Q8N2W9 (Q8N2W9 whole entry, looked up): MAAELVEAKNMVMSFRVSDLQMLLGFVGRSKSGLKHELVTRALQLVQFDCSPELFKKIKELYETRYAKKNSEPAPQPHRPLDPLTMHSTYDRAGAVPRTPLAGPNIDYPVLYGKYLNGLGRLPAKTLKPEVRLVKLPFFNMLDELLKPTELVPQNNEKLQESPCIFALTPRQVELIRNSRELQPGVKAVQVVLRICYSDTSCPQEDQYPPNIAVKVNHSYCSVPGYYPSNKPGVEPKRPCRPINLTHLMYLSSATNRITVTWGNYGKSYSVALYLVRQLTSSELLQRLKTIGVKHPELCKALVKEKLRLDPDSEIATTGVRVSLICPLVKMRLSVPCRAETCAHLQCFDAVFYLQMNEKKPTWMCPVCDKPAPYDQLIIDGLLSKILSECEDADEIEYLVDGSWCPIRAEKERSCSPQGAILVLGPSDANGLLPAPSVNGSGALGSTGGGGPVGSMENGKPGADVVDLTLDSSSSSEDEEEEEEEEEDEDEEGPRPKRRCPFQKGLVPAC
inactive: [11] 0 | dasatinib -0.116 | [1] 0.313 | tipifarnib 0.002 | mubritinib 0.199 | [5] 0.094 | vorinostat -0.014 | silmitasertib -0.271 | [6] -0.404

PIM1 isoform 2 (UniProt P11309)
Sequence of UniProt P11309 (P11309 whole entry, looked up): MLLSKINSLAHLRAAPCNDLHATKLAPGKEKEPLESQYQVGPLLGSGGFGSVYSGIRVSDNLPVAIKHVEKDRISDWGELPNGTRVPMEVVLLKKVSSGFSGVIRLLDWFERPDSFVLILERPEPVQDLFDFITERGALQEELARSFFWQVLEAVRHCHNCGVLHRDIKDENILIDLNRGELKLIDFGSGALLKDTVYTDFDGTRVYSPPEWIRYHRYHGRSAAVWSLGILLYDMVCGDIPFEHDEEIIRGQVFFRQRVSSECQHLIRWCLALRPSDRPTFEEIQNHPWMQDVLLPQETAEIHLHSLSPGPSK
inactive: [11] -0.263 | mubritinib 0.721 | [5] 0.388 | vorinostat -0.123 | silmitasertib 0.575

PHRF1 (UniProt Q9P1Y6)
inactive: [1] 0.084 | tipifarnib 0.159 | mubritinib -0.099 | [5] 0.148 | silmitasertib 0.176
